Records with an inconclusive call do not appear. Values without a mark were called inactive. Activity calls are given as the source filed them. The call rests on the fitted dose curve; in most records, active means well fitted inhibition curve with a large enough effect; inconclusive means small, poorly fitted or top-dose-only effect, or effect the other way; inactive means flat fitted curve, though single readings scatter.
Assay: Quantitative high throughput screen for delayed death inhibitors of the malarial parasite plastid, 48 hour incubation (AID 488752); further: nearly all actives have a fitted effect of over 65% in size
Conditions: Plasmodium falciparum growth; series mostly up to 28.7 µM; activity change, negative = inhibition: at the top concentration
Text: NIH Molecular Libraries Probe Production Network [MLPCN]
NIH Chemical Genomics Center [NCGC]
Assay Provider: David Fidock and Eric Ekland, Columbia University
The goal of this screen is to discover new antimalarial compounds that act by inhibiting the development of the apicoplast in the malarial parasite Plasmodium falciparum. The biochemical processes that make this organelle essential for erythrocytic stage parasites are not well understood. However, antibiotics, such as azithromycin and tetracycline, which target the apicoplast translational machinery, have a potent antimalarial effect.
We have developed a cell-based assay that measures parasite growth based on the expression of an integrated copy of a firefly luciferase reporter. To detect small molecules that cause this 'delayed death' phenotype, erythrocytes infected with the luciferase-expressing parasites were incubated with compounds for either one or two generations, corresponding to 48 and 96 hours, respectively. Compounds that inhibit parasite growth in the second generation, but not the first, should be enriched in antimalarials that target the apicoplast. Growth inhibition is detected by a decrease in luciferase activity
Four microliters of culture medium (RPMI 1640 with 0.5% w/v Albumax (GIBCO), 24 mM sodium bicarbonate and 10 ug/mL gentamycin) were dispensed by a Multi-drop Combi into white solid 1536-well plates (Grenier) and 23 nL compound was added by a pin tool. Four microliters of infected erythrocytes (2% hematocrit, 0.1% parasitemia final concentration) in culture medium were dispensed and the plates incubated for 48 hours at 37 C in 5% CO2. Two microliters of luciferase detection reagent was added and luminescence was detected by a ViewLux (PerkinElmer) reader
On the % scale 0 is the no-effect control and ±100 the full control effect; potency means the concentration at half of the fitted maximal effect.

SMILES | activity change, negative = inhibition | Potency
NC(=NCCC[C@H](N)C(=O)O)N[N+](=O)[O-] | 0.76% | 
C[N+](C)(C)CC(=O)O | 1.85% | 
C=CCN1CC[C@]23CCCCC2[C@H]1Cc1ccc(O)cc13 (stereo not given in full) | 10.9% | 
NC1CCc2cc(O)c(O)cc2C1 (stereo not given) | 7.22% | 
CC(C)Oc1cccnc1N(C)C1CCN(Cc2ccccc2)CC1 | 13.5% | 
O=C(O)CC[N+](=O)[O-] | -0.81% | 
Cn1cnc(CCN)c1 | 1.11% | 
CC[C@@H]1C(=O)OC[C@@H]1Cc1cncn1C |  | inactive
O=C(O)[C@@H]1CCN1 | -0.798% | 
C[C@]12N[C@H](Cc3ccccc31)c1ccccc12 | 26.6% | 
NCCc1c[nH]c2ccccc12 | -1.35% | 
S=C(NC1CCCCC1)N1CCC(c2cnc[nH]2)CC1 | -4.62% | 
CC(Cc1ccc(O)cc1)NCC(O)c1cc(O)cc(O)c1 (stereo not given) | 7.49% | 
Cc1nccc2c1[nH]c1ccccc12 | -1.07% | 
COc1cc(C(O)CN)ccc1O (stereo not given) | 9.85% | 
O=C(O)Cc1cnc[nH]1 | 1.79% | 
Clc1cnc(Oc2ccc(Oc3ncc(Cl)cc3Cl)cc2)c(Cl)c1 | 5.08% | 
O=C1CCCN1CC#CCN1CCCC1 | 10% | 
NC(N)=NOCCC(N)C(=O)O (stereo not given) | -11.7% | 
CCCCc1ccc(C(=O)O)nc1 | -5.55% | 

SMILES | activity change, negative = inhibition | Potency
NCCc1c[nH]c2ccc(O)cc12 | 10.8% | 
CC[C@@]1(O)C(=O)OCc2c1cc1n(c2=O)Cc2cc3ccccc3nc2-1 |  | 2.33 µM (active)
CC(=O)[C@H]1CCC2C3CC[C@H]4C[C@H](O)CC[C@]4(C)C3CC[C@@]21C (stereo not given in full) | -25% | 
C#CCOC(=O)C1=CCCN(C)C1 | -20.1% | 
NCc1cc(=O)[nH]o1 | -9.82% | 
C[C@@H]1O[C@H](C[N+](C)(C)C)C[C@H]1O | -2.54% | 
C[C@@H](N)Cc1cnc[nH]1 | 1.83% | 
NC(CCP(=O)(O)O)C(=O)O (stereo not given) | 12% | 
CC(=O)NCCc1c[nH]c2ccccc12 | 7.33% | 
CS(=N)(=O)CC[C@H](N)C(=O)O (stereo not given in full) | 4.78% | 
CCCN(CCC)[C@@H]1CCc2ccc(O)cc2C1 | -8.44% | 
CCCN1CCC[C@H](c2cccc(O)c2)C1 | 1.34% | 
CCCN1CCO[C@@H]2c3cc(O)ccc3OC[C@H]21 |  | inactive
CNCCc1ccc(O)c(O)c1 | -14.1% | 
NC1CC1c1ccccc1 (stereo not given) | 9.9% | 
CN1C2CCC1CC(OC(=O)c1cc(Cl)cc(Cl)c1)C2 (stereo not given) | -22.9% | 
NC(=O)CN1CC(O)CC1=O (stereo not given) | 10.3% | 
CC1=NN=C(c2ccc(N)cc2)c2cc3c(cc2C1)OCO3 | 9.21% | 
C[N+]1(C)C2CCC1CC(OC(=O)C(CO)c1ccccc1)C2 (stereo not given) |  | inactive
NC(CP(=O)(O)O)C(=O)O (stereo not given) | -4.31% | 
